Inconclusive results are not listed. A call without a number means that no potency is given here. Active and inactive are the calls of the source. The call rests on the fitted dose curve; in most records, active means well fitted inhibition curve with a large enough effect in the signal ratio in the repeat runs, with a control signal flat; inconclusive means weak or mixed curves, or effect the other way; inactive means flat fitted curve, though single readings scatter; the % refers to the signal ratio.
Potency means the concentration at half of the fitted maximal effect.

D(2) dopamine receptor (Homo sapiens), sequence (P14416 whole entry, looked up): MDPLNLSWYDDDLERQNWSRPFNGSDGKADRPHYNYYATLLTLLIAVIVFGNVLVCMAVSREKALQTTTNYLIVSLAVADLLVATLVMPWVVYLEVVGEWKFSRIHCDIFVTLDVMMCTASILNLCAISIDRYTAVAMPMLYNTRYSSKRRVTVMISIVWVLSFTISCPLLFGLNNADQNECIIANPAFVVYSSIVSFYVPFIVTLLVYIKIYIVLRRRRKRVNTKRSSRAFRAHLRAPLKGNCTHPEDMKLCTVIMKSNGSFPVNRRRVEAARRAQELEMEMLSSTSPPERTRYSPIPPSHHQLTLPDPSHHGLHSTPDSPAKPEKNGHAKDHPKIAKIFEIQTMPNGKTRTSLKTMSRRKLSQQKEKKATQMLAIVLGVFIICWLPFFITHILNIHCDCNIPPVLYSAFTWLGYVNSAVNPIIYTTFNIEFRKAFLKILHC

This assay addresses D(2) dopamine receptor (Homo sapiens) (UniProt P14416). The experiment in a line: Dopamine D2 receptor (DRD2) small molecule antagonists, cell-based qHTS assay (AID 1963595). To be noted: HEK293-DRD2 cAMP HTRF antagonist mode; series mostly up to 92.4 µM. An excerpt:
National Center for Advancing Translational Sciences [NCATS]
Division of Preclinical Innovation [DPI]
U.S. Environmental Protection Agency [EPA]
National Institutes of Environmental Health Sciences [NIEHS]
National Toxicology Program [NTP]
U.S. Food and Drug Administration [FDA]
DRD2 is the D2 subtype of the dopamine receptor, which is coupled to Gi subtype of G protein-coupled receptor. This G protein-coupled receptor inhibits adenylyl cyclase activity. The DRD2-HEK293 cell line stably expressing D2 dopamine receptor can be used for screening agonists and antagonists of interactions between D2 and its ligands. The Hek293-DRD2 cAMP assay is based on HTRF technology. It measures changes of cAMP accumulation in response to Gi coupled GPCR activation or inhibition.
Tox21 Assay Protocol Summary:
DRD2-Hek293 cells were dispensed at 600 cells/3uL/well in 1536-well white plates using a Multidrop Dispenser. After the assay plates were incubated at a 37 C/5% CO2 incubator for 24 h, 1 uL of Ro20-1724 at final concentration of 0.1 mM was transferred to the assay plate by a Flying Reagent Dispenser. Following Ro20-1724 addition, 23 nL of compound dissolved in DMSO, positive controls or DMSO only was added to the assay plates via Wako pintool station. The assay plates were incubated at room temperature for 10 min. Next, 1 uL of mixture of NKH477 (final concentration at 200 nM) and quinpirole (final concentration at 12 nM) was added into the plates. After the assay plates were incubated at room temperature for an additional 30 min, 2.5 ul/well of cAMP-d2 and 2.5 ul/well of anti-cAMP-cryptate were added respectively into the assay plates using a Flying Reagent Dispenser. The plates were incubated at room temperature for 1 h. The fluorescence intensity in the plates was measured at 340 nm excitation and 665 & 620 nm emission by an Envision plate reader.
For orientation: In qHTS, concentration-response curves come from the screen itself.
In the case of `N=C(N)c1ccc(OCCCOc2ccc(C(=N)N)cc2)cc1`, the Potency result was “inactive”.
`CCOCCn1c(C2CCN(CCc3ccc(C(C)(C)C(=O)O)cc3)CC2)nc2ccccc21`: the Potency entry is “inactive”.
On to `CNc1c2c(nn1C)CCCC2`, for which the Potency entry is “inactive”.
The same measure for `CCn1cc(C(=O)O)c(=O)c2cc(F)c(N3CCNCC3)cc21`: “inactive”; for `Oc1ccc(Cl)c2cccnc12`: “inactive”; for `O=C(/C=C/c1ccccc1)OC/C=C/c1ccccc1`: “inactive”.
The same measure for `C[C@H]1C[C@H]2[C@@H]3CCC4=CC(=O)C=C[C@]4(C)[C@H]3C(=O)C[C@]2(C)[C@@]1(O)C(=O)CO`: “inactive”; for `O=C(CCCl)NCCc1ccccc1`: “inactive”.
Take `CCCCCCCCCC(=O)OCC`: the Potency entry is “inactive”.
Take `NS(=O)(=O)c1cc(C(=O)O)cc(N2CCCC2)c1Oc1ccccc1`: the Potency result was “inactive”.
`CCCOC(=O)c1ccc(C(=O)OCCC)nc1`: the Potency entry is “inactive”.
As for `CCN(CC)CCOc1ccc(Cc2ccccc2)cc1`, the Potency result was “inactive”.
Turning to `CCNC(=O)NCCCOc1cccc(CN2CCCCC2)c1`, the Potency entry is “inactive”.
Consider `CN1CC(=O)N/C1=N/C(=O)Nc1cccc(Cl)c1`, for which the Potency entry was “inactive”.
Next, `CC(C(=O)O)c1ccc(C(=O)c2ccccc2)s1` (stereo not given): “inactive”; `Cc1ccc(S(=O)(=O)NC(=O)NN2CC3CCCC3C2)cc1` (stereo not given): “inactive”; `Cc1nc(C)nc(N2C[C@@H](C)N(c3ccnc([C@@H](C)O)n3)[C@@H](C)C2)n1`: “inactive”.
Consider `COc1ccc2c(c1)C(=O)N(CCc1ccc(S(=O)(=O)NC(=O)NC3CCCCC3)cc1)C(=O)C2(C)C`, for which the Potency result is “inactive”.
Consider `CN1CCN(N)CC1`, for which the Potency result was “inactive”.
As to `CCCCCCOC(=O)CCC`, the Potency entry was “inactive”.
Next, `CCCCCCCCCCCCc1ccc(O)cc1`: 61.1 µM (active).
The same measure for `ICCc1ccccc1`: “inactive”; for `CC(C)OC(=O)c1ccccc1`: “inactive”; for `O=c1c2ccccc2nnn1CCl`: “inactive”.
Consider `O=S(=O)(c1ccccc1)c1ccc(Cl)cc1`, for which the Potency entry is “inactive”.
With `CC(C)c1cc(C(C)C)cc(C(C)C)c1`, the Potency result was “inactive”.
With `O=C(Nc1cccc2c(=O)cc(-c3nn[nH]n3)oc12)c1ccc(OCCCCc2ccccc2)cc1`, the Potency result is “inactive”.
Regarding `CC(=O)O[C@H]1C[C@@H]2CC[C@@H]3[C@H](CC[C@@]4(C)[C@H]3C[C@H]([N+]3(C)CCCCC3)[C@@H]4OC(C)=O)[C@@]2(C)C[C@@H]1N1CCCCC1`, the Potency result is “inactive”.
With `Cc1cc(SC2=C(O)C[C@@](CCc3ccc(N)cc3)(C(C)C)OC2=O)c(C(C)(C)C)cc1CO`, the Potency entry was “inactive”.
Take `c1cnc2c(n1)CCCC2`: the Potency result was “inactive”.
With `C=CC/C=C/C/C=C/C/C=C/C`, the Potency entry is “inactive”.
For the compound `C=CCc1ccccc1OCC(O)CNC(C)C` (stereo not given), the Potency result is “inactive”.
Take `OCCN1CN(CCO)CN(CCO)C1`: the Potency result was “inactive”.
As for `O=C(O)CP(=O)(O)O`, the Potency result is “inactive”.
Take `Nc1cccc(S(=O)(=O)c2cccc(N)c2)c1`: the Potency result was “inactive”.
Turning to `Cc1ccccc1C#N`, the Potency result was “inactive”.
`CC1(C)S[C@@H]2[C@H](NC(=O)C(C(=O)O)c3ccccc3)C(=O)N2[C@H]1C(=O)O` (stereo not given in full): the Potency result was “inactive”.
On to `COc1ccc(CCC(=O)c2c(O)cc(O[C@@H]3O[C@H](CO)[C@@H](O)[C@H](O)[C@H]3O[C@@H]3O[C@@H](C)[C@H](O)[C@@H](O)[C@H]3O)cc2O)cc1O`, for which the Potency result is “inactive”.
Next, `CCOc1ccc(NC(=O)OC(C)C)cc1OCC`: “inactive”; `O=C=Nc1cccc(C(F)(F)F)c1`: “inactive”.

These data come from PubChem BioAssay (Tox21).
